Pf growth 48h: inhibits P. falciparum growth in the first generation, 48 h. P. falciparum luciferase growth in erythrocytes, 48 h. AID 504832. 5.9% of 310,000 active. Potency, µM (series often up to 28.7 µM), hits mostly inhibitors
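Read-out is firefly luciferase luminescence from an integrated reporter in P. falciparum, so falling signal marks reduced parasite growth. Infected erythrocytes were at 2% hematocrit and 0.1% parasitemia (final) in Albumax-supplemented RPMI 1640.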
Shiga toxin inh: inhibitors of Shiga toxin in Vero cells | Vero cells, Shiga toxin protein synthesis inhibition reporter | inhibition, % at 38.7 µM | 9.2% of 290,000 active | AID 2315; in the data active = inhibition mostly above about 28%, no sharp cut-off; inactive = mostly below about 43%
AMA1-RON2 inh: inhibitors of Plasmodium falciparum AMA1-RON2 interaction. AlphaScreen AMA1-biotinylated RON2 peptide binding. Potency, µM (series often up to 58.2 µM), hits mostly inhibitors. 0.2% of 360,000 active. AID 720542; note: nearly all actives have a fitted effect of over 45% in size
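AMA1 (3D7) with his tag at 25 nM final met compounds first, then biotinylated RON2 peptide at 25 nM; detection used donor plus acceptor beads, 10 µg/mL apiece, read by AlphaScreen after 30 min at room temperature.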
SARS PLP yeast: SARS-CoV PLP inhibition in yeast | AID 485353 | 0.19% of 330,000 active | Potency, µM (top dose mostly 32.9 µM), usual class: activators | S. cerevisiae expressing SARS-CoV PLpro, growth rescue; calls by dose curve; note: nearly all actives have a fitted effect of over 55% in size
Pf growth 96h: P. falciparum growth inhibition at 96 hour, primary screen for plastid delayed-death inhibitors. AID 504834. Potency, µM (top dose mostly 28.7 µM), most hits filed as inhibitors. P. falciparum luciferase reporter growth, 96 h. 6.9% of 320,000 active
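Compounds incubated with erythrocytes infected by luciferase-expressing P. falciparum (2% hematocrit, 0.05% parasitemia final) for 96 hours, 37 C in 5% CO2. Growth inhibition scored as decreased luciferase luminescence.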
CHX counter: affects cycloheximide protein synthesis inhibition readout, counter-screen. cell reporter, cycloheximide protein synthesis inhibition counterscreen. max response, %. 12% of 300,000 active; in the data active = max response mostly above about 13%, no sharp cut-off; inactive = mostly below about 14%; note: read at 38.3 µM for the half of the compounds with a filed dose
Of the large screens only hits and unclear results are named; the others gave an inactive call. Hits are enriched below; roughly 19% of the tested compounds scored in any of these assays. Unless noted, calls come from the whole dose curve; as a rule, active = well fitted curve in the direction sought with a large enough effect; inconclusive = small, poorly fitted or top-dose-only effect, or another doubt; inactive = no such curve, though single readings can be large; an effect the other way counts as inactive or inconclusive.

CC(C)c1ccc(C(C(=O)NC2CCCCC2)N(C(=O)c2ccccn2)c2cccnc2)cc1 (stereo unspecified)	Pf growth 48h 10µM, Pf growth 96h inconclusive
CCC(C)NS(=O)(=O)c1ccc(NC(=O)C(Sc2ccccc2)c2ccccc2)cc1 (stereo unspecified)	Pf growth 48h inconclusive
CCc1cccc(CC)c1NC(=O)CO/N=C(\C)c1cccs1	SARS PLP yeast inconclusive
COc1ccc(C2CC(c3ccc(OC)cc3OC(C)=O)=NN2C(=O)c2ccccc2)cc1 (stereo unspecified)	Pf growth 96h inconclusive, CHX counter 14
COc1ccc(S(=O)(=O)N2CCCN(Cc3cccc(F)c3)CC2)cc1	SARS PLP yeast inconclusive, Pf growth 96h 12µM
O=C(Nc1ccc2c(c1)COC2=O)c1ccc(Cl)c(Cl)c1	Shiga toxin inh 71, CHX counter 34
Cc1nn(CC(=O)Nc2ccc(S(=O)(=O)N(C)C)cc2)c(C)c1[N+](=O)[O-]	none
Cc1ccccc1C(=O)N1CCN(c2ccc([N+](=O)[O-])c(NCc3cccnc3)c2)CC1	Pf growth 48h inconclusive
COc1ccc(CCNC(=O)CCCN2C(=O)C(c3ccccc3)Oc3cccnc32)cc1OC (stereo unspecified)	Pf growth 48h inconclusive
Cc1cccc(S(=O)(=O)NCCC(=O)OCC(=O)Nc2ccc(C#N)cc2)c1	none
COC(=O)CNC(=O)COC(=O)/C=C/c1cccs1	none
O=S(=O)(c1cccs1)N1CN(Cc2cccs2)c2nc3ccccc3nc21	Pf growth 48h inconclusive
COc1ccccc1OC(C)C(=O)N(Cc1ccco1)C1CCS(=O)(=O)C1 (stereo unspecified)	Shiga toxin inh 25, Pf growth 96h inconclusive, CHX counter 14
c1ccc2c(c1)ccc1nnc(SCc3ccc4c(c3)OCCO4)n12	Shiga toxin inh 42, CHX counter 42 (no result: Pf growth 48h)
CC(NCCC1(C(C)C)CCOC(C)(C)C1)c1cccs1 (stereo unspecified)	Pf growth 96h inconclusive, CHX counter 8.8
